From PubChem BioAssay AID1159580 (chemical genetic matrix, 2015)
Several values for one entry are separate records, joined by “and”; a condition that tells them apart may be missing. Identical values can stand only once. Among all 5,500 compounds or so, about 2,000 (36%) were called active. Not shown: some 18% with an inconclusive outcome. No stated cut-off is given here; in the data, active means normalized growth mostly below about 0.91 (no sharp cut-off); inconclusive means no clear call, values can overlap the other calls; inactive means mostly above about 0.92. Some of the results follow.

Assay: chemical genetic growth profiling, strain panel (AID 1159580);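 further: tested at 20 µM; growth read once vehicle control cultures reached saturation at 30 °C; 1 = growth at the plate median or of vehicle wells; lower values mean less growth of the strain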
Settings: S. cerevisiae deletion strains, growth OD

Measured: normalized growth

Nc1nc2ncc(=O)[nH]c2c(=O)[nH]1
inactive: locus YAL013W, strain DEP1, active compounds read low 1 | locus YAL021C, strain ccr4, active compounds read low 0.978 | locus YAL026C, strain drs2, active compounds read low 0.999 | locus YAL030W, strain snc1, active compounds read low 0.98 | locus YBL061C, strain skt5, active compounds read low 0.973 | locus YBR009C, strain hhf1, active compounds read low 0.995 | locus YBR021W, strain FUR4, active compounds read low 0.99 | locus YBR023C, strain chs3, active compounds read low 0.979 | locus YBR171W, strain sec66, active compounds read low 0.983 | locus YBR229C, strain ROT2, active compounds read low 1 | locus YBR231C, strain swc5, active compounds read low 0.989 | locus YBR279W, strain paf1, active compounds read low 0.984 | locus YCL011C, strain gbp2, active compounds read low 0.989 | locus YCL016C, strain dcc1, active compounds read low 0.976 | locus YCL029C, strain bik1, active compounds read low 0.989 | locus YCL061C, strain MRC1, active compounds read low 0.977 | locus YCL069W, strain vba3, active compounds read low 0.989 | locus YCR088W, strain abp1, active compounds read low 0.972 | locus YDL005C, strain med2, active compounds read low 0.965 | locus YDL035C, strain GPR1, active compounds read low 1.01 | locus YDL040C, strain nat1, active compounds read low 0.986 | locus YDL074C, strain BRE1, active compounds read low 1.06 | locus YDL101C, strain DUN1, active compounds read low 1 | locus YDL134C, strain PPH21, active compounds read low 1 | locus YDL185W, strain tfp1, active compounds read low 0.975 | locus YDL192W, strain arf1, active compounds read low 0.989 | locus YDR001C, strain nth1, active compounds read low 0.972 | locus YDR069C, strain doa4, active compounds read low 1.01 | locus YDR101C, strain arx1, active compounds read low 0.998 | locus YDR137W, strain rgp1, active compounds read low 0.971 | locus YDR150W, strain NUM1, active compounds read low 0.997 | locus YDR159W, strain sac3, active compounds read low 0.973 | locus YDR162C, strain NBP2, active compounds read low 1.01 | locus YDR195W, strain ref2 0.949 | locus YDR297W, strain sur2, active compounds read low 0.982 | locus YDR318W, strain mcm21, active compounds read low 0.993 | locus YDR334W, strain swr1, active compounds read low 0.98 | locus YDR335W, strain msn5, active compounds read low 0.978 | locus YDR388W, active compounds read low 0.985 | locus YDR392W, strain spt3, active compounds read low 0.927 | locus YDR502C, strain sam2, active compounds read low 0.996 | locus YEL003W, strain gim4, active compounds read low 0.981 | locus YEL037C, strain rad23, active compounds read low 0.995 | locus YEL061C, strain CIN8 (second series), active compounds read low 0.976 | locus YEL061C, strain CIN8, active compounds read low 1 | locus YER015W, strain faa2, active compounds read low 1 | locus YER016W, strain bim1, active compounds read low 0.984 | locus YER110C, active compounds read low 0.976 | locus YER111C, strain swi4, active compounds read low 0.957 | locus YER155C, strain BEM2 (second series), active compounds read low 0.985 | locus YER155C, strain BEM2, active compounds read low 0.993 | locus YER167W, strain BCK2, active compounds read low 0.994 | locus YFR010W, strain ubp6, active compounds read low 0.977 | locus YGL078C, strain dbp3, active compounds read low 0.976 | locus YGL086W, strain mad1, active compounds read low 0.989 | locus YGL167C, strain pmr1, active compounds read low 0.968 | locus YGL173C, strain kem1, active compounds read low 0.981 | locus YGL227W, strain vid30, active compounds read low 0.988 | locus YGL240W, strain doc1, active compounds read low 1 | locus YGL248W, strain PDE1, active compounds read low 1.01 | locus YGL253W, strain hxk2, active compounds read low 0.976 | locus YGR078C, strain PAC10, active compounds read low 1.03 | locus YGR135W, strain pre9, active compounds read low 1.02 | locus YGR229C, strain SMI1, active compounds read low 1.04 | locus YGR252W, strain gcn5, active compounds read low 1.01 | locus YHR013C, strain ard1, active compounds read low 0.946 | locus YHR027C, strain rpn1, active compounds read low 0.98 | locus YHR030C, strain SLT2, active compounds read low 1 and 0.966 | locus YHR079C, strain IRE1 (second series), active compounds read low 0.997 | locus YHR079C, strain IRE1, active compounds read low 0.967 | locus YHR094C, strain hxt1, active compounds read low 0.965 | locus YHR129C, strain ARP1, active compounds read low 1 | locus YHR142W, strain chs7, active compounds read low 0.941 | locus YHR200W, strain rpn10, active compounds read low 0.988 | locus YIL066C, strain RNR3, active compounds read low 1.01 | locus YIL073C, strain SPO22, active compounds read low 0.921 | locus YIL125W, strain kgd1, active compounds read low 0.981 | locus YIR030C, strain dcg1, active compounds read low 0.994 | locus YJL092W, strain hpr5, active compounds read low 0.976 | locus YJL095W, strain BCK1 (second series), active compounds read low 0.98 | locus YJL095W, strain BCK1, active compounds read low 1.06 and 0.983 | locus YJL115W, strain asf1, active compounds read low 0.977 | locus YJL129C, strain trk1, active compounds read low 0.953 | locus YJL134W, strain LCB3, active compounds read low 0.997 | locus YJL154C, strain vps35, active compounds read low 0.971 | locus YJL164C, strain tpk1, active compounds read low 0.979 | locus YJL166W, strain qcr8, active compounds read low 0.982 | locus YJL168C, strain set2, active compounds read low 0.988 | locus YJL187C, strain SWE1 (second series), active compounds read low 0.999 | locus YJL187C, strain SWE1, active compounds read low 0.976 | locus YJR043C, strain POL32, active compounds read low 1.01 | locus YJR066W, strain TOR1, active compounds read low 0.945
